Compound activity deposited in PubChem BioAssay by NMMLSC.
An excerpt weighted towards active compounds, which were near 1.2% of everything screened.
RGS7-Gao – human RGS7-Galphao interaction regulation; P09471; Multiplexed bead flow cytometry, RGS7-Galphao binding; actives lie on both sides; binding response (% of control), % at 10 µM; 0.35% of 220,000 active; AID 1439; in the data active = binding response below about 49% or above about 150%; inconclusive = no clear call, values can overlap the other calls; inactive = in between;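 note: fluorescent Galphao held in activated GDP-AlF4 state binding bead-coupled RGS7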
Target sequence (P09471 whole entry, looked up): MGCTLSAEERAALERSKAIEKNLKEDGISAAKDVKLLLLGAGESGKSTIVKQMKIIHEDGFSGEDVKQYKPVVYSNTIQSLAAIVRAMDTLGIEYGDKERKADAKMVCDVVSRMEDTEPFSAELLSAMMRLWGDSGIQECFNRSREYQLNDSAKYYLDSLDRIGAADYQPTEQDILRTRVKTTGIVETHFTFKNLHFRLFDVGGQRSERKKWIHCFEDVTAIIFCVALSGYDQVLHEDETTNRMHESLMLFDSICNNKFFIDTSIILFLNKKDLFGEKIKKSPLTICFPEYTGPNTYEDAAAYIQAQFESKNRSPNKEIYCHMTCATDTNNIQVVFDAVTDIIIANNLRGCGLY
Avidin bead fluor – avidin bead compound fluorescence profile; Avidin beads, compound fluorescence 488/530 nm, flow cytometry; hits give high values; fluorescence (KMESF) at 10 µM; 0.38% of 220,000 active; AID 1775; in the data active = fluorescence above about 47
GSH bead fluor – GSH bead compound fluorescence profile | GSH beads flow cytometry, compound fluorescence 488/530 nm; hits give high values | fluorescence (KMESF) at 10 µM | 0.25% of 190,000 active | AID 1776; in the data active = fluorescence above about 89;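 note: glutathione beads carrying GST-tagged Bcl family fusion proteins plus one bare bead set; values are compound well signal with DMSO vehicle wells as background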
RGS8-Gao – regulators of human RGS8-Galphao interaction. P09471. multiplexed bead flow cytometry, RGS8-Galphao binding; actives lie on both sides. response (percent of control binding), % at 10 µM. 0.34% of 220,000 active; in the data active = response below about 60% or above about 140%; inactive = in between;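 note: Galphao activated as the GDP aluminium fluoride complex binding bead-coupled RGS8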
RGS16-Gao HTS – modulates binding between human RGS16 and Galphao. bead-based flow cytometry RGS16-Galphao binding, fluorescence; actives lie on both sides. binding response (% of control), % at 10 µM. 0.38% of 220,000 active. AID 1441;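 note: Galphao activated by GDP with aluminum fluoride before binding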
Target sequence (O15492 whole entry, looked up): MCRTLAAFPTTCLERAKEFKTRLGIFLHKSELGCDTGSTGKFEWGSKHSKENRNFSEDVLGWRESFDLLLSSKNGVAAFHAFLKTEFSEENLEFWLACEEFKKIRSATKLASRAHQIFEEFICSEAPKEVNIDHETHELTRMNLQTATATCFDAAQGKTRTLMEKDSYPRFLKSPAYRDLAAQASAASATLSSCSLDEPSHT
Target sequence (P09471 whole entry, looked up): as the sequence (P09471 whole entry, looked up) above
RGS4-Gao reg – modulates binding of RGS4 to human Galphao. Multiplexed bead flow cytometry; actives lie on both sides. binding response (% of control), % at 10 µM. 0.33% of 220,000 active. AID 1415; in the data active = binding response below about 49% or above about 150%; inactive = in between;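 note: fluorescent Galphao activated with aluminum fluoride binding bead-coupled RGS4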
RGS-Gao – RGS4-Galphao interaction regulator (human). RGS4–Galpha-o binding response, % at 10 µM. multiplexed bead flow cytometry, RGS–Galpha-o binding. shares compounds with RGS16-Gao HTS. AID 1504. 99% of 1,600 active;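 note: fluorescently labeled Galpha-o bound to GDP with aluminium fluoride binding biotinylated RGS beads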
Biotin-avidin – interferes with biotinylated probe binding to avidin beads; shares compounds with RGS16-Gao HTS; AID 1783; 1,700 tested, under 10 active; inhibition, % at 10 µM; streptavidin beads, fluorescein-biotin binding, flow cytometry;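 active = inhibition above 50%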;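 note: median green fluorescence of gated singlet beads compared with DMSO control wells; 0% = DMSO wells and 100% = complete loss of bead fluorescence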
RGS8-Gao single – confirmation of regulators of human RGS8-Galphao interaction. shares compounds with RGS16-Gao HTS. bead-based flow cytometry RGS8-Galphao binding, fluorescence; actives lie on both sides. binding response (% of control), % at 10 µM. AID 1836. 3% of 1,700 active; in the data active = binding response below about 72% or above about 130%; inactive = in between;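 note: Galphao activated as GDP AlF4 complex before binding bead RGS8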
RGS7-Gao confirm – confirmation of regulators of human RGS7-Galphao interaction; shares compounds with RGS16-Gao HTS; bead-based flow cytometry RGS7-Galphao binding; actives lie on both sides; response (percent of control binding), % at 10 µM; 7.8% of 1,700 active; in the data active = response below about 75% or above about 130%; inactive = in between;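 note: fluorescent Galphao activated with GDP and aluminum fluoride binding bead-coupled RGS7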
RGS16-Gao conf – RGS16-Galphao interaction regulation, single point confirmation; shares compounds with RGS16-Gao HTS; bead-based flow cytometry, RGS16-Galphao binding; actives lie on both sides; AID 1838; response (% of control binding), % at 10 µM; 4% of 1,700 active; in the data active = response below about 74% or above about 130%; inactive = in between;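 note: Galphao activated as the GDP aluminium fluoride complex binding bead-coupled RGS16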
RGS4-Gao single – confirmation of regulators of human RGS4-Galphao interaction; shares compounds with RGS16-Gao HTS; RGS4-Galphao binding, multiplexed bead flow cytometry; actives lie on both sides; binding response (% of control), % at 10 µM; 4% of 1,700 active; AID 1840; in the data active = binding response below about 74% or above about 130%; inactive = in between
RGS19-Gao single – confirmation of regulators of human RGS19-Galphao interaction. shares compounds with RGS16-Gao HTS. bead-based flow cytometry RGS19-Galphao binding; actives lie on both sides. response (percent of control binding), % at 10 µM. 5% of 1,700 active. AID 1841; in the data active = response below about 50% or above about 160%; inactive = in between;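 note: 100% = no compound control and 0% = blank background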
Starred values were filed as active, the others as inactive; i = inactive; u = inconclusive; x = no result shown; [ ] = dose if it differs, or a comment. Unless noted, the rule behind the calls is not given here.

SMILES	RGS7-Gao	Avidin bead fluor	GSH bead fluor	RGS8-Gao	RGS16-Gao HTS	RGS4-Gao reg	RGS-Gao	Biotin-avidin	RGS8-Gao single	RGS7-Gao confirm	RGS16-Gao conf	RGS4-Gao single	RGS19-Gao single
COC(=O)C(C)NC(=O)C(C)NC(=O)OCc1ccccc1 (stereo unspecified)	x	x	15	x	x	x	x	-1	91	87	91	94	87
CC(=O)C12C3C4C(C5C1C3C5(Br)C41OCCO1)C21OCCO1 (stereo unspecified)	90	7	8	86	22*	93	93*	-2	112	117	112	113	99
O=c1[nH]c(=O)n(Cc2ccccc2)c2c1C(C(F)(F)F)(C(F)(F)F)N=C(c1ccco1)N2	45*	2	26	56*	42	49*	x	-1	101	101	101	100	98
C=CCN(c1ccccc1Cl)S(=O)(=O)c1cccc(C(=O)OCC(=O)N(C)C2CCS(=O)(=O)C2)c1 (stereo unspecified)	104	13	12	101	105	103	x	x	x	x	x	x	x
O=C(c1ccc2c(c1)OCO2)N1CCC2(CC1)Oc1ccc(Cl)cc1C(=O)C21CC(c2ccccc2)=NO1 (stereo unspecified)	u	6	x	94	78	80	x	x	x	x	x	x	x
O=C(CCl)NC(=O)NC12CC3CC(CC(C3)C1)C2	189*[activator]	145*	7	104	111	130	130*	0	101	63*	84	79	54
Cc1ccc2nc(C)c3c(c2c1)COC3	-40*	-3	11	17*	79	-73*	x	-1	111	99	115	102	107
CC(C)c1ccc(N(CC(=O)NN=C2CCN(C)CC2)S(=O)(=O)c2ccccc2)cc1	118	5	11	110	108	109	x	x	x	x	x	x	x
CC1(CC(=O)N/N=C/c2ccc(-c3cccc(C(F)(F)F)c3)o2)OCCO1	262*[activator]	254*	10	115	204*[activator]	169*[activator]	x	0	99	99	100	102	109
O=C(NCCC1=CCCCC1)c1ccc(Cl)cc1	101	11	17	100	105	102	x	x	x	x	x	x	x
O=C(NCCCN1CCCC1)C1CCN(C(=O)c2cc3sccc3n2Cc2ccc(F)cc2)CC1	181*[activator]	193*	31	121	262	134	134*	x	x	x	x	x	x
Cc1cc(C)c2c(=O)n(CC(=O)NC3CCCC3)sc2n1	u	3	x	81	41	93	x	x	x	x	x	x	x
Cc1cc(C)c(C#N)c(SCCS(=O)(=O)c2ccc(C(C)(C)C)cc2)n1	x	x	30	x	x	x	x	3	100	97	98	97	92
CCCc1nc(SC)[nH]c(=O)c1C	u	6	x	103	103	106	x	x	x	x	x	x	x
CCN(CC)S(=O)(=O)c1ccc(C(=O)NC(C)(C)C)cc1	108	11	22	105	106	107	x	x	x	x	x	x	x
CCOc1ccc2nc(NC(=O)C(NS(=O)(=O)c3cccc4nsnc34)C(C)C)sc2c1 (stereo unspecified)	137	2	22	131	118	153*[activator]	x	0	101	105	103	103	105
Cc1cc(NC(=O)Nc2cc(C)nn2-c2ccccc2)n(-c2ccccc2)n1	101	19	37	100	105	102	x	x	x	x	x	x	x
O=C1CC(C(=O)Nc2cc(Cl)ccc2Cl)n2ncnc2N1 (stereo unspecified)	99	12	26	99	101	100	x	x	x	x	x	x	x
COc1ccc(CN2CCC(C(=O)N3CCN(c4ccccc4F)CC3)CC2)cc1OC	141	25	25	141*[activator]	184	135	135*	x	x	x	x	x	x
NNC(=O)CN1CCN(c2ncc(C(F)(F)F)cc2Cl)CC1	100	23	12	102	102	101	x	x	x	x	x	x	x
CCOC(=O)/C(=C/c1ccco1)NC(=O)c1ccc(Br)o1	107	4	12	105	106	107	x	x	x	x	x	x	x
CCn1nnnc1NCc1ccc(N2CCCC2)cc1	65	0	22	76	320	35*	x	-1	98	93	93	96	89
O[C@@H]1C2CCCC1[C@]1(O)CCCCC1C2 (stereo partly specified)	101	11	33	102	113	102	x	x	x	x	x	x	x
c1ccc(-c2csc(Nc3ccc4c(c3)OCCO4)n2)cc1	50*	4	11	55*	92	91	91*	1	107	109	106	104	115
Cc1cccc(/C(N)=N/OC(=O)Cc2ccccc2)c1	110	8	20	102	101	104	x	x	x	x	x	x	x
COc1ccc(S(=O)(=O)N(CC(=O)N2CCOCC2)Cc2ccccc2)cc1	217*[activator]	230*	10	98	119	119	119*	1	98	99	97	98	101
CN=C1c2cc3c(Br)c(OC)ccc3n2CCN1C	128	16	8	97	153	152*[activator]	x	-1	104	95	105	99	96
C=CCn1c(Cc2c[nH]c3ccccc23)nnc1SCC(=O)NCc1ccccc1	42*	5	26	54*	38	47*	x	-1	101	103	100	103	106
COc1cccc(OC)c1OCCCN1CCOCC1	99	11	16	101	104	102	x	x	x	x	x	x	x
O=C(NCc1ccco1)C(C(=O)c1ccc(F)cc1)n1ccccc1=O (stereo unspecified)	98	5	22	100	95	101	x	x	x	x	x	x	x
